Rows were chosen to be rich in hits. Some 2.6% of all compounds tested hit in one or more screens of this group.
TROY NFkB inh – TROY signaling inhibition. inhibition, % at 10 µM. Q293 LMP1-TROYcd NF-kB luciferase reporter, 4 h. actives 0.98% (n = 360,000);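 active means compounds whose plate-normalised and pattern-corrected inhibition of the luciferase reporter signal at the single screening dose is 50% or more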
LMP1 NFkB inh – inhibitors of Epstein-Barr LMP1-induced NF-kappaB reporter | LMP1-induced NF-kappaB luciferase reporter cells, luminescence | inhibition, % at 12.5 µM | actives 0.69% (n = 350,000) | AID 504558; in the data active means inhibition above about 41%
LGR2 antag – Drosophila LGR2 receptor signaling inhibition; HEK293 LGR2, CRE-luciferase, bursicon-stimulated, 4 h; inhibition, % at 9.99 µM; actives 0.35% (n = 380,000);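 active means drop in luminescence signal, shown as inhibition above about 50% in the replicate tests, limit read from the data, passing the limit was not always enough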;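 further: agonist challenge used bursicon conditioned medium at about half maximal strength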
TWEAK Fn14 block – TWEAK-Fn14 signaling inhibition; TWEAK-stimulated Fn14 reporter cells, luciferase luminescence, 8 h; inhibition, % at 10 µM; actives 2% (n = 360,000); AID 1159606; in the data active means inhibition above about 50%
EWS-Fli block – inhibitors of EWS/Fli oncoprotein transcriptional activity; A673 NR0B1-luciferase reporter, viability-normalised; inhibition, % at 12.6 µM; actives 0.67% (n = 350,000);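 active means mean inhibition of at least 50% after viability correction, with every replicate also passing that limit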;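 further: firefly luciferase signal divided by Alamar Blue viability fluorescence both relative to DMSO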
A number is an active result; n = inactive; x = no result given; ! = not confirmed by another sample.

SMILES | TROY NFkB inh | LMP1 NFkB inh | LGR2 antag | TWEAK Fn14 block | EWS-Fli block
COc1ccc(-c2ccc(C(=O)Nc3cccc(NS(C)(=O)=O)c3)c3occc23)c(C)c1 | n | x | n | 58.6 | n
C[C@H]1CN([C@@H](C)CO)C(=O)CCCn2cc(nn2)CO[C@@H]1CN(C)Cc1ccc(C(=O)O)cc1 | x | x | n | x | n
COc1ccc(C=C2C(=O)c3ccccc3C2=O)cc1O | n | n | n | n | n
C[C@@H]1CN([C@@H](C)CO)C(=O)c2cc(NC(=O)Cc3ccccc3)ccc2O[C@@H](C)CCCCO[C@@H]1CN(C)C(=O)NC1CCCCC1 | x | x | n | x | n
COCCn1c(SCC(=O)NCc2ccco2)nnc1-c1c[nH]c2ccccc12 | n | 72.6 | n | n | n
O=C(NCC(c1cccnc1)N1CCN(c2ccccc2F)CC1)C1CCCCC1 (stereo not drawn) | x | n | x | 85 | x
Fc1ccc(-[n+]2nc(Nc3ccccc3)sc2-c2c(Cl)cccc2Cl)cc1 | n | n | 71 | n | n
Cc1ccn2cc(-c3ccc(Br)cc3)nc2c1 | n | n | 59 | 73 | 62
O=c1[nH]c(/C=C/c2ccc(Br)cc2)nc2ccccc12 | n | n | n | n | n
CC(C)(C)n1ncc2c(=O)n(CC(=O)OCc3ccccc3)cnc21 | 87 | n | 93 | 99 | x
CCCc1cc(C(=O)Nc2ccc(C(=O)c3ccccc3)cc2)n(C)n1 | n | n | n | n | n
CN(C)CCCNC(=O)[C@@H]1[C@@H](CO)[C@@H]2Cn3c(ccc(C4=CCCCC4)c3=O)[C@H]1N2Cc1cocn1 | x | x | n | x | n
Cc1ccc(S(=O)(=O)Nc2ccc(-c3cn4ccc(C)cc4n3)cc2)cc1 | n | n | n | n | n
CCC(=O)Nc1ccc2c(c1)C(=O)N(C)C[C@@H](OC)[C@H](C)CN(CCC(F)(F)F)[C@@H](C)CO2 | x | x | n | x | n
C[C@@H]1CN([C@@H](C)CO)C(=O)c2cc(C#CC3CCCC3)cnc2O[C@H]1CN(C)S(=O)(=O)c1cccc(F)c1 | x | x | n | x | n
CCOc1ccccc1N1CCN(C(=O)c2cc3ccccc3cc2OC)CC1 | n | n | n | n | 59.1
Cc1nc(NCCc2ccccc2)c2oc3ccccc3c2n1 | n | n | x | 51.7 | x
O=C(CCCSc1nc(-c2ccco2)cc(C(F)(F)F)n1)NCC1CCCO1 (stereo not drawn) | x | n | x | 70.5 | x
O=C(Nn1cnnc1)c1ccncc1 | n | n | x | n | x
O=C1C=CC2C3C(=O)N(c4ccccc4)C(=O)C3C1N2Cc1ccccc1 (stereo not drawn) | 55 | n | x | 95 | 60
COc1ccc(-c2cc(CCCC(=O)NCCc3ccccc3)no2)cc1 | n | n | n | n | n
NC(=O)Cn1c(=O)n(CCC(=O)NCCSCc2ccccc2)c(=O)c2ccccc21 | 71 | n | n | n | n
O=C(Nc1ccccc1Cl)N1CCN(c2ccccn2)CC1 | n | n | n | 101.1 | x
COc1cccc(/C=C/C(=O)OCC(=O)c2c[nH]c3ccccc23)c1OC | n | n | x | 55.5 | n
COc1ccc(-c2nn(-c3ccccc3)cc2/C=N/N2C(=O)CSC2=S)cc1 | n | n | x | 62 | x
SMILES | TROY NFkB inh | LMP1 NFkB inh | LGR2 antag | TWEAK Fn14 block | EWS-Fli block
Nc1nc(-c2cccs2)c(CC(=O)O)s1 | n | n | n | n | n
O=C(NNc1c(Cl)cccc1Cl)c1c(F)cccc1Cl | n | n | n | n | n
C[C@@H]1CN([C@H](C)CO)C(=O)Cc2cc(NC(=O)Cc3cn(C)c4ccccc34)ccc2O[C@H]1CN(C)Cc1ccc(Cl)c(Cl)c1 | x | x | n | x | n
O=C1c2c(O)ccc(O)c2C(=O)c2c(NCCNCCO)ccc(NCCNCCO)c21 | 78! | 67 | 102 | 93! | n
CC(=O)Oc1ccc(C23c4ccccc4C2(OC(C)=O)c2cc(OC(C)=O)ccc23)cc1 (stereo not drawn) | n | n | n | 89 | n
O=C(C[C@H]1C=C[C@@H](NC(=O)c2ccc(F)cc2)[C@@H](CO)O1)NCc1ccncn1 | x | x | n | x | n
Cc1nn(CC(=O)c2ccccc2Cl)c(C)c1[N+](=O)[O-] | 57.4 | n | n | 52.0 | n
O=C(c1ccncc1)N1CC(=O)N2[C@H](C1)[C@@H](c1ccc(-c3ccccc3)cc1)[C@@H]2CO | x | x | n | x | 54
CCCc1ccc(OC(=O)c2ccc(O)cc2Cl)cc1 | 58 | n | n | n | n
COc1cc(C(C)=O)ccc1OCC(=O)OCC(=O)c1cc(C)n(CC2CCCO2)c1C (stereo not drawn) | n | n | n | n | n
Nc1ccc(-c2nc3ccc(N)cc3o2)cc1 | n | n | n | n | n
CCC(C(=O)Nc1ccc(S(=O)(=O)Nc2ncccn2)cc1)c1ccccc1 (stereo not drawn) | n | n | n | 86 | n
CCCNC(=O)C[C@@H]1CC[C@H]2[C@H](COc3ccc(NC(=O)c4cccc(Cl)c4)cc3C(=O)N2C)O1 | x | x | n | x | n
CCOC(=O)c1ccc2nc(NC(=O)c3ccco3)sc2c1 | n | n | x | n | x
COc1ccc(-c2noc(CCCC(=O)O)n2)cc1 | n | n | x | 78.2 | x
O=C1C(Cl)=C(Nc2ccccc2)C(=O)c2ccccc21 | 70.0 | 93.1 | n | n | x
C/C=C/c1ccc([C@H]2[C@@H](CO)N(CC3CC3)[C@@H]2CNC(=O)c2ccccc2)cc1 | x | x | n | x | n
C[C@H](NC(=O)[C@@H]1[C@@H](CO)[C@@H]2Cn3c(ccc(-c4ccccc4)c3=O)[C@@H]2N1C)c1ccccc1 | x | x | n | x | n
Cc1ccccc1-c1nc(-c2ccccn2)no1 | 81 | 61 | 95 | 97 | 83
C[C@@H]1CN([C@@H](C)CO)C(=O)c2cc(NC(=O)Nc3cccc4ccccc34)ccc2O[C@@H]1CN(C)CC1CCCCC1 | x | x | n | x | 76.9
Cc1cc(C(=O)COC(=O)c2ccc(Br)o2)c(C)n1C | n | n | n | n | n
C[C@@H]1CN([C@H](C)CO)C(=O)c2cccc(NS(=O)(=O)c3ccc(Cl)cc3)c2O[C@H]1CN(C)Cc1ccc(C(=O)Nc2ccccc2N)cc1 | x | x | n | x | n
CN(C)c1ccc(/C=C/c2ccc3ccccc3[n+]2C)cc1 | 62.8 | n | n | 64.5 | x
COc1ccc(C#Cc2cnc3c(c2)C(=O)N([C@H](C)CO)C[C@H](C)[C@H](CN(C)CC2CCOCC2)O3)cc1 | x | x | n | x | n

Compound activity as filed in PubChem BioAssay.
